Screen size: about 360,000 compounds; about 1,300 (0.36%) were called active. Rule as the data show it: active = inhibition above about 19%; inactive = the rest. The sample as a whole holds a higher share of actives than the screen did.
test system: T-cell receptor (TCR); assay: small molecules blocking TCR binding to CD3 – biochemical, fluorescence, TAMRA-labeled TCR probe, primary screen (AID 651800); conditions: at 9.4 µM, stronger effect = higher value;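 also: recombinant mutant TCR 2C K166C tagged with TAMRA read by polarization; 0% = receptor in buffer alone and 100% = receptor with positive control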

SMILES | inhibition
Cc1cc2nc3c(=O)[nH]c(=O)nc-3n(C[C@H](O)[C@H](O)[C@H](O)CO)c2cc1C | 19.9% (active)
COc1cccc(NC(=O)N(C)C[C@@H]2OCc3cn(nn3)CCCC(=O)N([C@@H](C)CO)C[C@H]2C)c1 | -4.37% (inactive)
O=c1c2ccccc2c(-c2ccccc2)nn1-c1ccccn1 | 26.3% (active)
CC(=O)c1ccc(S(=O)(=O)NCC2CCN(C(=O)C(=O)c3cccs3)CC2)cc1 | -11.4% (inactive)
CN1C(=O)C2CC(O)C(SC3CC4C(=O)N(C)C(=O)C4CC3O)CC2C1=O (stereo unspecified) | 0.12% (inactive)
CCOC(=O)CNC(=O)N(C)[C@H]1C[C@H]2c3[nH]c4c(-c5ccc6c(c5)OCO6)cccc4c3CCN2C(=O)[C@H]1[C@H](C)O | -3.41% (inactive)
COC(=O)[C@]12C[C@H](CC(=O)NCc3ccc(C)o3)C(=O)N(CCC3=CCCCC3)C1=C[C@H](C(C)(C)C)O[C@@H]2C | -1.26% (inactive)
Nc1[nH]c(C(=O)c2ccccc2)c(-c2ccc(Cl)cc2Cl)c1C(=O)c1ccccc1 | 4.17% (inactive)
COCc1[nH]nc2c1C(c1ccccc1)N(c1ccccc1)C2=O (stereo unspecified) | 5.26% (inactive)
COC(=O)[C@]1(Cc2ccccc2)NC=C(C(=O)c2ccccc2)[C@@H]1c1cccc(OC)c1 | -0.52% (inactive)
COC(=O)C1=C(C)N(Cc2ccccc2C(F)(F)F)C(=NCc2ccc(OC)cc2)NC1c1cccc(C(F)(F)F)c1 (stereo unspecified) | 6.08% (inactive)
COC(=O)C1=C(C)N(Cc2ccc(C(F)(F)F)cc2)C(=NCc2ccccc2)NC1c1ccccc1C(F)(F)F (stereo unspecified) | -1.22% (inactive)
C=CCn1c(=O)c(C(=O)NCc2ccc3c(c2)OCO3)c(O)c2ccccc21 | 4.79% (inactive)
COc1ccc(CNS(=O)(=O)c2cc(Br)ccc2Br)cc1 | 1.49% (inactive)
COc1cc(OC)cc(-c2c(-c3ccc(F)cc3)c3cc(-c4ccc5cc[nH]c5c4)ccc3n2C)c1 | -1.04% (inactive)
C[C@H](O)[C@@H]1CN2CCc3ccc(-c4ccc5c(c4)OCO5)cc3[C@@H]2C[C@@H]1N(C)C(=O)C1CCCCC1 | 8.65% (inactive)
COc1ccccc1C(=O)NCC(=O)OCC(=O)NNC(=O)c1ccc(Br)cc1 | 7.36% (inactive)
CCOC(=O)c1c(N)c(C#N)nn1-c1ccccc1C(=O)OC | -3.5% (inactive)
COc1ccc(/C=C/c2c(-c3cccc(C)c3)oc3ccc(-c4ccc5c(c4)OCO5)cc23)cc1 | -3.78% (inactive)
CN1c2ccc(C=O)c3c(C=O)ccc(c23)N(C)C1(C)C | 35% (active)
Cc1cc(Br)cn2c(Cc3ccccc3C(F)(F)F)c(-c3ccc(C#N)cc3)nc12 | 4.41% (inactive)

SMILES | inhibition
Nc1nc2c(ncn2[C@@H]2O[C@H](C(=O)N[C@H](Cc3ccccc3)C(=O)NCC3CCCCC3)[C@@H](O)[C@H]2O)c(=O)[nH]1 | -5.72% (inactive)
O=C(CCNC(=O)c1ccccc1Cl)NN=Cc1ccco1 | -5.52% (inactive)
COc1ccc(NS(=O)(=O)c2cc(NC(=O)/C=C/c3cc(OC)c(OC)c(OC)c3)ccc2N2CCCCC2)cc1 | 22.8% (active)
COC(=O)[C@]12C[C@H](CC(=O)NCc3ccccc3)C(=O)N(CCC3=CCCCC3)C1=C[C@H](C(C)(C)C)O[C@@H]2C | -4.03% (inactive)
O=C(O)Cn1cnc2c(NCc3ccccc3)ncnc21 | -4.94% (inactive)
COc1cccc2cc(C(N)=O)/c(=N\NC(=O)c3ccccc3)oc12 | 6.06% (inactive)
Cc1c(CC(=O)N2CCN(C(=O)C3COc4ccccc4O3)CC2)c(=O)oc2c(O)c(O)ccc12 (stereo unspecified) | 82.2% (active)
COC(=O)C1=C(C)N(Cc2cccc(C(F)(F)F)c2)C(=NCc2ccccc2)NC1c1ccccc1C(F)(F)F (stereo unspecified) | 2.13% (inactive)
CCc1c(-c2ccccc2OC)ncn1CCc1ccccc1OC | 7.58% (inactive)
C[C@H]1CN([C@@H](C)CO)C(=O)CCCn2nncc2CO[C@@H]1CN(C)C(=O)Nc1ccc(N2CCN(C)CC2)cc1 | 3.36% (inactive)
CN(C)c1ccc(/C=N/NC(=O)C(O)c2ccc(Br)cc2)cc1 (stereo unspecified) | 4.89% (inactive)
O=C(NCc1ccccc1)[C@@H]1CCCN1C(=O)[C@H]1CCCN1C(=O)c1cccc(Cl)c1 | 5.36% (inactive)
O=C1Nc2ccccc2C1=NN=Cc1ccco1 | 4.85% (inactive)
O=C(NN=Cc1ccco1)C(=O)Nc1ccc(Cl)c([N+](=O)[O-])c1 | 3.53% (inactive)
O=C(Nc1ccccc1)c1cc2ccccc2[nH]1 | -3.23% (inactive)
N#Cc1cccc(C(=O)NCC2CCN(C(=O)C(=O)c3cc4ccccc4o3)CC2)c1 | 0.99% (inactive)
CCC(=O)NC(=S)Nc1ccc(NC(=O)c2ccco2)c(Cl)c1 | 27.1% (active)
CC(c1ccccc1)n1c(NCCCn2ccnc2)nc2c1c(=O)[nH]c(=O)n2C (stereo unspecified) | 5.62% (inactive)
Cc1ccc(Cc2cnc(N)s2)o1 | 20.7% (active)
COc1ccccc1C(=O)c1ccccc1C(=O)c1ccccc1 | -2.38% (inactive)
CN1CCN(/N=C/c2ccc(C#N)cc2)CC1 | 51.9% (active)

SMILES | inhibition
CC1CCN(c2ccc(S(=O)(=O)Nc3cc(C(=O)O)cc(C(=O)O)c3)cc2[N+](=O)[O-])CC1 | 2.91% (inactive)
O=S(=O)(O)c1cc2onnc2c2ccccc12 | 28.6% (active)
Cc1ccc(-c2nn(-c3ccccc3)cc2/C=C/C(=O)Nc2cccc(S(N)(=O)=O)c2)cc1 | 83.6% (active)
COc1ccc(-c2ccc3c(n2)CCCN3S(=O)(=O)c2ccc(C)cc2)cc1 | -3.11% (inactive)
CN1CCCc2nc(-c3ccccc3)ccc21 | 3.5% (inactive)
CCOc1ccccc1C(=O)N1CCC[C@@H]1C(=O)N1CCC[C@H]1C(=O)NCc1ccccc1 | -2.28% (inactive)
COc1ccc2c(-c3ccccc3)cc(SCC(=O)N(C)C3CCS(=O)(=O)C3)nc2c1 (stereo unspecified) | 1.46% (inactive)
O=S(=O)(c1cccs1)N1CCCc2nc(-c3ccc(Br)cc3)ccc21 | 3.53% (inactive)
Nc1ncnc2c1ncn2[C@@H]1O[C@H](C(=O)N[C@@H](CCc2ccccc2)C(=O)N2CCCN(Cc3cccs3)CC2)[C@@H](O)[C@H]1O | 3.68% (inactive)
CN(C)CCNC(=O)Cc1ccc([N+](=O)[O-])cc1 | 6.84% (inactive)
C#CCN([C@@H](C)C(=O)OCC)S(=O)(=O)c1ccc(Br)cc1F | 1.93% (inactive)
Nc1ncnc2c1ncn2[C@@H]1O[C@H](C(=O)N[C@@H](CCc2ccccc2)C(=O)NCC(=O)N2CCOCC2)[C@@H](O)[C@H]1O | 10.8% (inactive)
COc1ccc(/C(=N\O)c2nccc3cc(OC)c(OC)cc23)cc1OC | 37.5% (active)
C=CC[C@]12C[C@@]3(O[C@H](c4ccc(C(F)(F)F)cc4)N=C3C[C@H](c3ccc(OC)cc3)[C@H]1C)N(C1CCN(Cc3ccccc3)CC1)C2=O | 3.26% (inactive)
CCOC(=O)/C=C/c1ccccc1O | 0.35% (inactive)
CCN(CC)c1ccc(C(=O)N/N=C(\C)c2cccc(OC)c2)cc1 | 6.48% (inactive)
Cc1ccc(C(=O)NNC(=O)c2ccncc2)cc1S(=O)(=O)N1CCCCC1 | -4.33% (inactive)
CC(=O)N1C[C@@H](CO)[C@@H](N(C)C(=O)C(C)(C)C)C[C@H]1c1ccccc1Br | -0.47% (inactive)
O=C(CCNC(=O)c1ccccc1)NN=Cc1ccc(Br)o1 | 21.9% (active)
Cc1ccc(N)cc1CN1CCN(c2ncc(Cc3ccccc3)cn2)CC1 | 3.41% (inactive)
COC(=O)[C@]12C[C@H](CC(=O)NCCC(C)C)C(=O)N(CCc3ccc(OC)c(OC)c3)C1=C[C@H](C(C)(C)C)O[C@@H]2C | -1.41% (inactive)

SMILES | inhibition
COc1ccc(N2CCN(C(=O)COc3ccc4c(C)cc(=O)oc4c3)CC2)cc1 | 4.22% (inactive)
C[C@@H](NC(=O)OC(C)(C)C)c1nnc(S(=O)(=O)Cc2ccccc2)o1 | 6.57% (inactive)
CN(C)c1ccc(N/C=C/C(=O)C(F)(F)F)cc1 | 20.8% (active)
Cc1scc(C(=O)NNC(=S)NCc2ccccc2)c1C | 3.75% (inactive)
O=C(NNC(=S)Nc1ccc(Br)cc1Cl)c1ccco1 | 0.36% (inactive)
COc1ccc(C(=O)NCC[N+](C)(C)C)cc1 | -6.67% (inactive)
C/C=C/C=C/C(=O)O | 27.1% (active)
Cc1cc(=O)n2[nH]c(-c3sccc3-n3c(C)ccc3C)cc2n1 | -6.69% (inactive)
CCOC(=O)C1CSCCS(=O)(=O)N1Cc1ccc(Cl)cc1 (stereo unspecified) | -6.78% (inactive)
COC(=O)c1cc2c(c3c4ccccc4n(S(=O)(=O)c4cccc(C)c4)c13)C(=O)N(Cc1ccccc1)C2 | -0.99% (inactive)
O=S1(=O)c2c(cccc2N2CCCC2)O[C@H](COCc2ccccc2)CN1C1CC1 | 19.3% (active)
CC(=N\NC(=O)c1cc(Br)ccc1O)/C(=N/O)C(=O)Nc1ccccc1 | 35.2% (active)
COCCOC(=O)c1sc(=S)n(CCOC)c1N | 38.1% (active)
CC(C)[C@H]1COCCS(=O)(=O)N1Cc1ccccc1-c1cccc2c1sc1ccccc12 | -8.35% (inactive)
CCCCNC(=S)NNC(=O)c1cc(C)on1 | 11.9% (inactive)
C[C@H](O)[C@@H]1C(=O)N2CCc3c([nH]c4c(-c5ccc6c(c5)OCO6)cccc34)[C@@H]2C[C@@H]1N(C)C(=O)c1ccco1 | -0.59% (inactive)
O=C(CN1CCN(c2ccc(O)cc2)CC1)NC1CCCc2ccccc21 (stereo unspecified) | -3.37% (inactive)
CC(C)C[C@H](NC(=O)CC1CCCC1)C(=O)N1CCC[C@H]1C(=O)NCc1ccccc1 | -0.62% (inactive)

Source: PubChem BioAssay AID651800 (The Scripps Research Institute Molecular Screening Center, 2012)
